Most compounds without a hit are left out; they make up all but 3.7% or so of the library.
FadD28 FP inh = inhibitors of FadD28 bisubstrate probe binding, primary screen, biochemical, fluorescence polarization, single point; Mycobacterium tuberculosis FadD28 fatty-acid-AMP ligase; inhibition, % at 12.5 µM; 360,000 compounds, 0.22% hits; AID 588549, 2011; in the data active means inhibition above about 8.5%, passing the limit was not always enough
UGM FP inh = M. tuberculosis UGM enzyme inhibitors, primary screen, biochemical, fluorescence polarization, single point | UDP-galactopyranose mutase (Mycobacterium tuberculosis (strain ATCC 25618 / H37Rv)), … | purified UGM, fluorescence polarization probe displacement | inhibition, % at 10 µM | 320,000 compounds, 0.06% hits | AID 504406, 2011; in the data active means inhibition above about 10%, passing the limit was not always enough
GDH-TPI counter = GDH-TPI coupling enzyme inhibitors, primary screen, artefact control for M. tuberculosis FBA inhibitor project, biochemical, absorbance, full deck | GDH-TPI coupled enzyme counterscreen, NADH absorbance | inhibition, % at 4.8 µM | 360,000 compounds, 1.2% hits | AID 588335, 2011; in the data active means inhibition above about 30%
FBA Mtb inh = Mtb FBA enzyme inhibitors, primary screen, biochemical, fluorescence, strain H37Rv; Fructose-bisphosphate aldolase (Mycobacterium tuberculosis (strain ATCC 25618 / H37Rv)), …; purified M. tuberculosis FBA, fluorescence read-out; inhibition, % at 1 µM; 360,000 compounds, 2.3% hits; AID 588726, 2011; in the data active means inhibition above about 27%
Target sequence (P9WQA3 whole entry, looked up): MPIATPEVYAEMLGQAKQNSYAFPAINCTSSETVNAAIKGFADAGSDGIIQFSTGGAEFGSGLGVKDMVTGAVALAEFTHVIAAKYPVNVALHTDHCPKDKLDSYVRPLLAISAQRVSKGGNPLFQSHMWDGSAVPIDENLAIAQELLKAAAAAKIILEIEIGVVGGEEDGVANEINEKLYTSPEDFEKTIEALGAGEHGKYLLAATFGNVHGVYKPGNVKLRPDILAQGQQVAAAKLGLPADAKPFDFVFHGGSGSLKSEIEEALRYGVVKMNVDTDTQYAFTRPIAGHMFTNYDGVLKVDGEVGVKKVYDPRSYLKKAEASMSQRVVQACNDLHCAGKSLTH
Mtb bLac sens = beta-lactam sensitization of Mtb H37Rv, H37Rv; 330,000 compounds, 0.27% hits; inhibition, % at 25 µM; AID 434955, 2010; M. tuberculosis H37Rv growth with meropenem, percent inhibition; call rule not given here;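 further: growth measured after seven days incubation then overnight dye step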
Rv3671c inh = Rv3671c serine protease inhibitors, primary screen, biochemical, fluorescence polarization, M. tuberculosis H37Rv | AID 2606, 2010 | inhibition, % at 5.96 µM | 320,000 compounds, 0.048% hits; in the data active means inhibition above about 38%;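 further: extracellular domain of Rv3671c used as enzyme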
Numbers stand for hits; . = inactive; / = no result given; + = active, no number.

SMILES | FadD28 FP inh | UGM FP inh | GDH-TPI counter | FBA Mtb inh | Mtb bLac sens | Rv3671c inh
CS(=O)(=O)c1nc(-c2ccc(Br)cc2)cc(-c2ccccc2)c1C#N | . | . | . | . | . | .
O=C(CCN1C(=O)S/C(=C\c2ccc(Cl)cc2)C1=O)Nc1ccc(C(=O)O)cc1 | . | . | . | . | . | .
Cc1nc2ccccn2c1C(=O)N/N=C/c1ccc(CNC(=O)C(=O)Nc2ccccc2)o1 | . | . | 38 | . | . | .
CCCCNC(=O)CC1S/C(=N/N=C/c2ccc(OC)cc2)NC1=O (configuration not stated) | . | . | 33 | . | . | .
COCC(=O)N1CCCC(C(=O)c2ccc3c4c(cccc24)CC3)C1 (configuration not stated) | . | . | 39 | . | . | .
O=C(COC(=O)c1ccc(O)cc1)Nc1ccccc1 | . | . | . | . | . | .
CCOC(=O)N1CCC(NC(=O)c2ccc3c(c2)N(Cc2ccc(C)cc2)CCS3)CC1 | . | . | . | . | . | .
C[C@H]1CN([C@@H](C)CO)C(=O)CCCn2cc(nn2)CO[C@@H]1CN(C)C(=O)CCC(F)(F)F | . | / | . | . | / | /
COCCNC(=S)NCCCNc1nc2cc3c(cc2cc1C#N)OCO3 | . | . | . | 180.2 | . | .
CN1C(=O)C(=Cc2ccc(N3CCCCCC3)cc2)C(=O)N(C)C1=O | . | . | 54.5 | . | . | .
N#CCCOC1(C#CCN2CCCC2)CCCCC1 | . | . | . | . | . | .
CCOc1cc(/C=N/NC(=O)c2cc3c(ccc4ccccc43)o2)ccc1O | . | . | 44 | . | . | /
COc1ccc(S(=O)(=O)N2CCCCC2)cc1NC(=O)CNc1ccccc1N1CCCC1=O | . | . | . | . | . | .
Cc1cc2c(=O)n(NC(N)=O)c(C)nc2s1 | . | . | . | 150 | . | .
CCN1C(=O)[C@H]2[C@@H](c3ccc(C(F)(F)F)cc3)N[C@]3(CCCN(Cc4ccc(C(F)(F)F)cc4)C3=O)[C@H]2C1=O | . | / | . | . | / | /
CC1=CN2C(=NC(=O)CC2(C)C(=O)N(CC(=O)NC2CCCC2)c2ccccc2C)C=C1 (configuration not stated) | . | . | . | 147 | . | .
COc1cc(/C=C(/C#N)c2ccccc2)ccc1Oc1ccc([N+](=O)[O-])cn1 | . | . | . | . | . | .
CN(/N=C/c1ccncc1)c1cnc2ccccc2n1 | . | . | 32.6 | . | / | .
CCc1ccc(/C=N/Nc2ncnc3nc[nH]c23)cc1 | . | . | 71 | . | . | .
COC(=O)c1cccc(Cn2c(Cl)c(/C=N/NC(=O)c3ccco3)sc2=O)c1 | . | . | 35 | . | . | .
Cc1noc(NS(=O)(=O)c2ccc(NC(=O)c3ccccc3NS(=O)(=O)c3ccc(F)c(F)c3)cc2)c1C | . | / | . | . | / | /
CC(C)NC(=O)C1(C)CCN1CCC(=O)c1ccccc1 (configuration not stated) | . | / | . | . | / | /
C[C@H](CO)N1C[C@H](C)[C@@H](CN(C)Cc2cccnc2)Oc2cc(-c3cccnc3)ccc2S1(=O)=O | . | / | . | . | / | /
COc1ccc(-c2nc(C#N)c(N3CCOCC3)o2)cc1OC | . | . | . | + | . | .
Brc1ccc(-c2nnc(-c3cccnc3)o2)cc1 | . | . | . | . | . | .
SMILES | FadD28 FP inh | UGM FP inh | GDH-TPI counter | FBA Mtb inh | Mtb bLac sens | Rv3671c inh
COc1cc(C(=S)N2CCOCC2)cc(OC)c1OC(=O)c1ccccc1Cl | . | / | . | . | / | /
CNCc1sccc1C | . | . | . | 34 | . | .
O=C(NC1CCSc2ccccc21)c1ccc(C(F)(F)F)cc1 (configuration not stated) | . | . | . | . | . | .
O=C1NC(=S)SC1=Cc1ccccc1Cl | . | / | 42 | . | / | /
CCC(=O)c1ccc(N2CCN(C(=O)c3cccs3)CC2)c(F)c1 | . | . | 32.2 | . | . | .
O=C1CCC/C1=C/Nc1cccc(F)c1 | . | . | 35 | . | . | .
O=C(CC1Sc2ccccc2NC1=O)NNc1cccc(Cl)c1Cl (configuration not stated) | . | / | . | . | / | /
O=C(NCCN1C(=O)S/C(=C\c2ccc(Cl)cc2Cl)C1=O)C1=COCCO1 | . | . | . | . | . | .
O=C1NC(=Nc2ccccc2Cl)S/C1=C\c1cccc([N+](=O)[O-])c1O | 21 | . | 36 | . | . | .
O=C(Nc1ccc(N2CCN(C(=O)c3cccs3)CC2)cc1)c1ccc(Br)o1 | . | . | . | . | . | .
CC(C)C[C@H]1CNC(=S)N1CC1CCCN1C[C@H](Cc1ccccc1)N1C[C@H](Cc2ccc(O)cc2)N(CC2CCCCCC2)C1=S (some centres not stated) | . | / | 32 | . | / | /
C=CCNc1ncnc2c1ncn2[C@H]1CN(CCOC)C[C@@H](CO)O1 | . | / | . | . | / | /
Cc1ccc2nc(SCC(=O)N3CCCCC3)nc(=O)n2c1 | . | . | . | . | . | .
COc1cc(/C=N/NC(=O)c2cc(-c3ccco3)nc3ccccc23)cc(OC)c1O | . | . | 47 | . | . | .
Nc1ccc(-c2nc3c(Cl)cc(N)cc3[nH]2)cc1 | . | . | 44.8 | 196.7 | . | .
O=C1C=CC(=O)c2c(O)c(CO)c(CO)c(O)c21 | 18 | / | . | . | / | /
COc1ccc(-n2nnnc2C(c2cc3ccccc3o2)N2CCN(C/C=C/c3ccccc3)CC2)cc1 (configuration not stated) | . | / | / | . | / | /
COc1cc2c(c(OC)c1OC)C(=O)C(=Cc1ccccc1)O2 | . | / | 35.8 | . | / | /
CCC(C)n1c(C)cc(=O)n1C(C)CC (configuration not stated) | . | / | . | . | / | /
COc1ccc(-c2oc3cccnc3c2-c2ccc(OC)nc2)cc1 | . | . | . | 139 | . | .
CC(=O)c1ccc(N/N=C2/CCCNC2=O)cc1 | . | . | 36 | . | . | .
CC(C)CS(=O)(=O)C1=NN2C(=N)/C(=C\c3ccc(OC(=O)c4ccco4)cc3)C(=O)N=C2S1 | . | . | 34 | . | . | .
O=C(CCCN1C(=O)c2cccc3cccc(c23)C1=O)N1CCN(c2ccccc2O)CC1 | . | . | . | . | . | .
COc1ccc(/C=N/NC(=O)CN(Cc2ccccc2)S(=O)(=O)c2ccc3c(c2)OCCO3)cc1 | . | . | . | . | . | .
Cc1onc(-c2c(F)cccc2Cl)c1C(=O)Oc1ccccc1 | . | / | / | . | / | /
Cc1cc2nc(CO)[nH]c2cc1C | . | . | . | . | . | .
C[C@H]1CN([C@@H](C)CO)C(=O)c2cc(Br)cnc2O[C@@H]1CN(C)C(=O)NC1CCCCC1 | . | / | . | . | / | /
CS(=O)(=O)c1ccc2nc(NC(=O)c3ccccc3)sc2c1 | . | . | . | . | . | .
CCOC(=O)Sc1nc2ncncc2[nH]1 | . | / | . | . | / | /

Assay outcomes deposited in PubChem by several laboratories.
